In PubChem BioAssay AID1347426 (Functional Genomics Laboratory (NCATS/FGL), 2020):
Screen size: about 31,000 sequences; about 1,400 (4.5%) were called active.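 The calls were made as follows: active = median seed-adjusted z-score above 1 or below -1; inactive = the rest.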 The sample as a whole holds a higher share of actives than the screen did.

Assay: Novel Modifiers of Survival Motor Neuron (SMN) Protein: Gene Identification via Genome-wide siRNA Screen;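 also: luminescence tracks full-length SMN protein made from the SMN2 reporter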
Details: HEK293T SMN2-luciferase reporter, siRNA knockdown, 72 h; actives lie on both sides
Outline: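 Genome-wide siRNA screen (10418 genes, 3 siRNAs each, 1 pmol per well) by reverse transfection in HEK293T cells stably carrying an SMN2-luciferase reporter; luminescence after 72 hours, normalized to negative-control siRNA, log10-transformed, MAD-scored.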

| Sequence | median seed-adjusted z-score |
| --- | --- |
| GAAGAGAUAUUUACACCUUTT against CD47 | 0.0241 (inactive) |
| GAUACGCCCUUAUAAUGCATT against ZBTB11 | -0.105 (inactive) |
| GUGAGACAGUUGACCGAGATT against SLC26A2 | -1.25 (active) |
| GACAGUUUCCCUACAAGAATT against MAP2K7 | -0.772 (inactive) |
| CAACAACCCUUAUCGUAAATT against POLQ | 0.203 (inactive) |
| GCAUUGGAGGUGAUCCUUUTT against SUCLG1 | -0.63 (inactive) |
| GGACAUGUGCGUCUACCGATT against HOXD13 | 0.116 (inactive) |
| AGGUAGAAGAAAUGCAAUATT against PKIA | 0.533 (inactive) |
| CGACAAGUUGAAGACCAUATT against CRMP1 | -0.354 (inactive) |
| GCUCUAUGUCUACAUCAAUTT against DAXX | 0.349 (inactive) |
| CGGUGCUGCUAGACGUGAATT against HSPB6 | 0.394 (inactive) |
| CCAAGCCUCUUUCCUACAATT against GPR52 | -1.17 (active) |
| AGAGCGAGCCUUUGCUGAUTT against DAD1 | -0.45 (inactive) |
| CAAAUGGGACUGUCAAUUATT against REPS2 | 0.454 (inactive) |
| CCUCAUGUCGGGCAUCUUATT against EGR4 | 0 (inactive) |
| GAUACACUUUGUCACCAAATT against FLT3LG | -0.166 (inactive) |
| GCUCUGAAUUCAGUGUUUATT against HTR3E | -0.717 (inactive) |
| GAGAAAAAGCGGAUCAAGATT against GRK6 | -0.862 (inactive) |
| CAGAUGUCAUGAAUCAAGATT against RPUSD2 | -0.215 (inactive) |
| GCAUCGAGAUCCACGAAGATT against PITPNM3 | -0.0378 (inactive) |
| CCCUAUCCAUGUUCCAUGUTT against HDAC10 | -0.165 (inactive) |
| GGUAUCACCUAUACAGAAATT against FKBP11 | -0.085 (inactive) |

| Sequence | median seed-adjusted z-score |
| --- | --- |
| AGAACAUCCUGAUAGACCUTT against PIM2 | 0.00597 (inactive) |
| GGACAAAGUCUUAACAAAATT against SLC30A10 | 0.523 (inactive) |
| CUUCCGUUAUGAUACAGAATT against GABRA2 | -0.272 (inactive) |
| GAUAAAAGGUUACAAACGATT against HIF1AN | -0.0315 (inactive) |
| GGAUUAGUGAUUAUAUGGATT against NPAS3 | -0.0316 (inactive) |
| CAAGUACAAUACUAACUGUTT against ZNF280C | 0.336 (inactive) |
| GGUCAUGGAUGUGCACGAUTT against KRT14 | -0.127 (inactive) |
| CGGGAACACGUUUCAGGGATT against GPR157 | 0.152 (inactive) |
| GCCGAGGAACAAUCUCUCATT against RASGRP4 | 0.162 (inactive) |
| UGUUCAGUCUGGAAUUUCATT against MAP2K1 | 0.942 (inactive) |
| GGAAGAGGAGUAGACCUUATT against RAB5A | 0.244 (inactive) |
| GCAGAGACCUACAAAAAGATT against RCN3 | -2.44 (active) |
| GGUGGUACAAGAGAACGAATT against JARID2 | 0.115 (inactive) |
| GGACCACAGACAUAGUAGATT against NCOA5 | 0.947 (inactive) |
| GGAUCAGUUUGACAGUUUUTT against RNPEP | -0.236 (inactive) |
| CGGCGUCUCUACUACGUCUTT against CLEC11A | -1.1 (active) |
| CAUUCAUCUCAAUAAUUGATT against IL5RA | -0.357 (inactive) |
| GCAGAGCGGAAGUAAGGAUTT against AFMID | -0.515 (inactive) |
| CCUCAGUUGGAGUUUCUAATT against TBCEL | 0.567 (inactive) |
| GGAUAUAGCUGGUGACCCATT against PCDH7 | 0.192 (inactive) |
| GCAUAUGAUUUUAUGGUAATT against FBXW7 | 0 (inactive) |
| GCAUAGAUGUGGAUAGCUUTT against CFTR | -1.23 (active) |

| Sequence | median seed-adjusted z-score |
| --- | --- |
| CAUUCACCACAAUAGCUAUTT against GPR1 | 0.0609 (inactive) |
| GCCUUUGGUUCGCAAGUUUTT against DYRK2 | 0 (inactive) |
| CAUCUCGACUUAUUGGAAATT against WEE1 | -4.05 (active) |
| GACCUAUCCUUGCACCAGATT against ECT2 | 0.04 (inactive) |
| GGAGAAAUCAGCUACAGGATT against SRD5A2 | 0.185 (inactive) |
| CAGAUGUUAUGGAUAUAAUTT against L2HGDH | -0.346 (inactive) |
| GGGUCAUGCAGCAUCAAUATT against ITGAM | -1.56 (active) |
| GCAACUUCGUGAGAUUACATT against COLEC12 | -1.04 (active) |
| AUCCGAUGGUGGUUACUGATT against MCOLN1 | -0.522 (inactive) |
| CACGGUAUAUGUUAGAGUATT against DSG3 | 0 (inactive) |
| UCUCCUUCUUCGGAACGAATT against SCAMP5 | -0.303 (inactive) |
| GAUUACAACCUGUAUCGAATT against THOC1 | -3.04 (active) |
| CCUCUAACAUUGGUUCCAATT against XPNPEP1 | -1.5 (active) |
| UGGUCUCAAUGACAGUAGATT against SNRPB | -3.17 (active) |
| GAAGGGAAAUGAGUACCGATT against TRIM68 | -0.628 (inactive) |
| CCACGUCACCAGUACUAUATT against UBA1 | 1.34 (active) |
| GCCGCAUCGUAGCUCGUAATT against RRAD | -0.267 (inactive) |
| CAGAUUACGUUUAUAAGAATT against ZNF274 | 0.452 (inactive) |
| ACCGUAUUCCUAUAUCUCATT against FOXA3 | 0.128 (inactive) |
| CAGGAGCAGUUAGACUUAATT against DNALI1 | 0.699 (inactive) |
| GCAGAUAAGAUCAAGAUCATT against SRPK3 | -0.643 (inactive) |
| AGGAGUUCUUGGUCAUGAUTT against TNNC2 | -0.773 (inactive) |

| Sequence | median seed-adjusted z-score |
| --- | --- |
| CUGUGAGAAUUGUUGCUCUTT against TRIP6 | 1.03 (active) |
| CAAUAAGGCUCAUGCACAATT against GNAQ | -1.23 (active) |
| GCCUUCAAUUUUCAUACAATT against ZNF19 | 0 (inactive) |
| GGCUACAACGUGACCAAGATT against FZD4 | 0.0695 (inactive) |
| GAAAUUGAUAAGCAAAGUATT against TRO | 2.04 (active) |
| GAGCUGACCUUGAACGAGATT against CHGB | -1.29 (active) |
| GCCGAAUCCUGAAGAGACATT against QTRTD1 | 0.377 (inactive) |
| GCAGAUGGUUAUAAGCACATT against GLA | -0.494 (inactive) |
| CGAGUGCACUGCUGCCUAUTT against 5-Sep | -0.0749 (inactive) |
| CAUGAGAUACGAUACACUATT against TRMT6 | 0.069 (inactive) |
| CAACGGAAGUGCUACUACUTT against FCER2 | -1.75 (active) |
| GAAGAACCCUGGUCUUUCATT against CARD14 | -0.104 (inactive) |
| GGAAGAUUGUCGCUCCUCATT against TFAP2C | 1.28 (active) |
| GGAAGUUGUUCAACGAGAUTT against MLPH | -1.2 (active) |
| GCAAGUCCCUGUACUAUUATT against ANXA2 | 0.499 (inactive) |
| GGGAGGACCUGAACAAGAATT against TAOK2 | 0.28 (inactive) |
| GGAAACGAUUAUUACAACUTT against LRRK2 | -0.671 (inactive) |
| CUUUUUACGUGAGCGUAUATT against NAP1L1 | 0.263 (inactive) |
| CUCUGAGUAUGUGACCGAATT against XPNPEP1 | -1.5 (active) |
| UCAGUGCCCUUGUAUCAAATT against CYP4F2 | -0.387 (inactive) |
| AAUUGAGGAAUACAAAAGATT against PAX3 | 0.0223 (inactive) |
| CGGAGUCUGCGCUUCGUUATT against ACP2 | -0.00569 (inactive) |

| Sequence | median seed-adjusted z-score |
| --- | --- |
| UGAGUAUGCCUACCUCAAATT against HNF4A | -0.0274 (inactive) |
| UCAGUAUCUUGGUCCUGUATT against CALCB | 0 (inactive) |
| UGAGGACAAGGAUUUGGAATT against EIF2S2 | 0.576 (inactive) |
| GCAUGAGUAUCUAUGACGATT against ATP5C1 | -0.0179 (inactive) |
| GGUUGGAUGCUAUAUACCATT against ROS1 | -0.0561 (inactive) |
| GCGGCUCCAUUUACCAGAATT against VDAC1 | 0.133 (inactive) |
| GAGCGACUUUGAUCACCAUTT against PANK2 | 0.121 (inactive) |
| GAAUUGGAGUGAUUCGAAUTT against NETO2 | -0.136 (inactive) |
| CGCCCAUUCUUCAAUGUCATT against SIAH1 | 1.5 (active) |
| CGCUCACAGUCAUACACGUTT against SLC39A7 | 0.0554 (inactive) |
| GCCUACCCAUUUGUGAACATT against PEX12 | -0.129 (inactive) |
| CGUGAUCUCAAGUCCAACATT against MAP3K11 | 0.773 (inactive) |
| CCCUCGACAGAGUCAGUUUTT against NPC1 | -0.195 (inactive) |
| CCUACUCUGUUGUUCGAAATT against C3 | 0.0281 (inactive) |
| AGCUCACAAGGAUCCCAAUTT against THPO | -0.0366 (inactive) |
| GGAAGGCAGAUGUAUCUUUTT against CMPK1 | -0.363 (inactive) |
| CUGUUCCAGUUGUGGCUCUTT against KRTAP5-1 | 0 (inactive) |
| GCUUAAUGGUGUCCCGUAATT against PCCA | 0 (inactive) |
| GAACUGUCCGAAUCUAAUUTT against CNTNAP1 | 0.176 (inactive) |
| GAGCAGUCGCGAGAAGAUUTT against PPP1R12C | -0.535 (inactive) |
| GCCUUACCUGGAGAACUGATT against VPS26A | -1.55 (active) |
